KAT2A inh: inhibitors of human GCN5L2 histone acetyltransferase; Q92830; GCN5L2 HAT assay, ThioGlo1 CoA-SH fluorescence; Potency, µM (top dose mostly 58.9 µM), without a hit: at the top dose activity change, negative = inhibition, most hits filed as inhibitors; 390,000 compounds, 0.21% hits; AID 504327
Target sequence (Q92830 whole entry, looked up): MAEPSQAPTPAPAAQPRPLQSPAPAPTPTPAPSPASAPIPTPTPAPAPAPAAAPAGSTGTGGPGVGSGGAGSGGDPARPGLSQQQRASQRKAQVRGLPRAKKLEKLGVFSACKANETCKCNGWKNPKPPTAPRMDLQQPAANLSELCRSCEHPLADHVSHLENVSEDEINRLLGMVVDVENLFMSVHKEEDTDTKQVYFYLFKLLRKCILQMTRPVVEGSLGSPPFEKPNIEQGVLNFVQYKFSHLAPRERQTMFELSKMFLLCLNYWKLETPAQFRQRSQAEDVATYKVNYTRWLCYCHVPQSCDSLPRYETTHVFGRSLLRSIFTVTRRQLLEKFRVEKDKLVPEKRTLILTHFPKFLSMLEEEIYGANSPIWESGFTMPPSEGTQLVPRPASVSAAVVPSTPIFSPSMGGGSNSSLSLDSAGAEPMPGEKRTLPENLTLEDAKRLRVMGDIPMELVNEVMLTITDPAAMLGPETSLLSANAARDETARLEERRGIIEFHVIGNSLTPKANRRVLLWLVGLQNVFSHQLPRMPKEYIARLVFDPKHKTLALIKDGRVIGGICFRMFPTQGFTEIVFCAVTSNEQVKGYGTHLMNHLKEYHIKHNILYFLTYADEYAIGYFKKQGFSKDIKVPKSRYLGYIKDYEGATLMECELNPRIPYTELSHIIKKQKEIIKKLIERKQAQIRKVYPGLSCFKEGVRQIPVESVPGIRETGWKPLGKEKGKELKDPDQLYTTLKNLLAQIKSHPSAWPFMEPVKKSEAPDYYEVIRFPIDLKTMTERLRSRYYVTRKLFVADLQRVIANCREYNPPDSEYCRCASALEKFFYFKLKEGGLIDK
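ThioGlo1-coupled HAT assay: 20nM GCN5L2, 70uM acetyl-CoA, 75uM H3(1-25) peptide, pH 7.5. Fluorescence read at 340/540nm at start and after 20 min at room temperature.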
DT40 TDP1 no CPT: qHTS for Inhibitors of human tyrosyl-DNA phosphodiesterase 1 (TDP1): qHTS in cells in absence of CPT. DT40 Tdp1-/- hTDP1 cells, no CPT, ATP luminescence, 48 h. Potency, µM (top dose mostly 46.2 µM), for inactives: at the top dose activity change, negative = growth inhibition, actives largely listed as inhibitors. 420,000 compounds, 15% hits; note: nearly all actives have a fitted effect of over 55% in size
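DT40 Tdp1-/-;hTDP1 cells, no CPT (DMSO vehicle only), 400 cells/well; compounds pin-transferred; ≥48 hr, 37 °C; CellTiter-Glo 30 min RT dark, luminescence read.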
VDR inh: vitamin D3 receptor (human) inhibition | 400,000 compounds, 0.93% hits | VDR-SRC2-3 peptide fluorescence polarization, 2 h | P11473 | Potency, µM, for the others: max response, negative = inhibition, actives largely listed as inhibitors
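Measured by FP: displacement of SRC2-3 coactivator peptide from VDR by library compounds, following a two-hour ambient incubation.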
DT40 TDP1 CPT: growth inhibition of DT40 Tdp1-/-;hTDP1 cells with camptothecin (screen for TDP1 inhibitors). AID 686979. 420,000 compounds, 12% hits. chicken DT40 Tdp1-/-;hTDP1 cells + 20 nM CPT, ATP luminescence, 48 h. Potency, µM (highest dose often 46.2 µM), for the others: at the highest dose activity change, negative = growth inhibition, most hits filed as inhibitors; note: nearly all actives have a fitted effect of over 55% in size
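Chicken DT40 Tdp1-/- cells stably complemented with human TDP1 were seeded at 400 cells/well in medium containing 20 nM camptothecin, exposed to pin-transferred compounds, and grown at 37 °C for at least 48 hr. Viability was read as ATP luminescence.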
TDP1 block: TDP1 (human) enzyme inhibition; AID 485290; Q9NUW8; Potency, µM (doses to about 130 µM), without a hit: top-dose activity change, negative = inhibition, hits mostly inhibitors; 350,000 compounds, 0.28% hits; recombinant TDP1, AlphaScreen DNA substrate cleavage; note: nearly all actives have a fitted effect of over 40% in size
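Here, a 5' biotin and 3' phosphotyrosine-FITC DNA oligonucleotide reports Tdp1 activity: intact substrate bridges AlphaScreen beads, while cleavage leaves a 3' phosphate and drops signal. All incubations at room temperature.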
PLK1 PBD block: inhibitors of human PLK1 polo-box domain binding. P53350. 360,000 compounds, 2.8% hits. Potency, µM, without a hit: max response, negative = inhibition, hits mostly inhibitors. Plk1 PBD binding of FITC phosphopeptide, fluorescence polarization. AID 720504; note: series mostly up to about 57 µM; nearly all actives have a fitted effect of over 65% in size
The depositor's hits bear a star; ? = inconclusive; / = not tested or not shown; ! = a repeat was not active; [ ] = another dose, or the depositor's remark. Compounds with a hit are over-represented: about 18% of the library has one in this group of screens. Calls come from the whole dose curve; as a rule, active = well fitted curve in the direction sought with a large enough effect; inconclusive = small, poorly fitted or top-dose-only effect, or another doubt; inactive = no such curve, though single readings can be large; an effect the other way counts as inactive or inconclusive. % is set by controls: 0 for no effect and ±100 for the full control effect; potency is the fitted concentration of half-maximal effect.

SMILES | KAT2A inh | DT40 TDP1 no CPT | VDR inh | DT40 TDP1 CPT | TDP1 block | PLK1 PBD block
O=C(Nc1c(F)cc(F)cc1Br)c1cc(S(=O)(=O)N2CCN(c3ccccn3)CC2)ccc1F | -3% | 26µM* | 1% | ? | 7% | -14%
O=C1[C@H]2[C@@H](c3ccc(F)cc3)N3C(=O)N(c4cccc(Cl)c4)C(=O)[C@@]3(Cc3ccccc3)[C@H]2C(=O)N1C1CCCCC1 | -11% | ? | -8% | ? | 0% | -6%
CCOC(=O)c1cnc2ccc(Cl)cc2c1Nc1ccc(OCC)cc1 | 8% | ? | 4% | ? | / | /
CN(C)/C=C/C1=C([N+](=O)[O-])C(c2cccc([N+](=O)[O-])c2)NC(=O)N1 (centres undefined) | 1% | 0% | 9% | -2% | / | -12%
CC(=O)c1ccc(NC(=O)Nc2ccc([N+](=O)[O-])cc2)cc1 | -2% | 0% | 10% | 3% | 5% | -1%
CCN1C(=O)[C@@H]2[C@@H](c3ccc(-c4ccccc4)cc3)N3CCC[C@@]3(C(=O)OC)[C@@H]2C1=O | -7% | ? | 2% | 21µM* | 2% | 5%
O=S1(=O)C[C@@H](N2CCC(Cc3ccccc3)CC2)[C@H](COCc2ccccc2)N1 | / | 23µM* | / | 18µM* | / | 1%
O=C(/C=C/c1cn(CC(O)CN2CCCCCC2)c2ccccc12)c1ccc(Br)cc1 (centres undefined) | -16% | 13µM* | 19% | 16µM* | 8% | /
Cc1nn(Cc2ccc(F)cc2)c2sc(C(=O)Nc3ccccc3N3CCOCC3)cc12 | 2% | ? | -8% | ? | 5% | 0%
CCn1cc(C(=O)NCc2ccccc2OC)c(=O)c2cc(S(=O)(=O)N3CCCCCC3)ccc21 | -10% | ? | -4% | ? | 5% | /
COc1ccc(Br)cc1/C=C/C(=O)NC(=S)Nc1ccc(CN2CCOCC2)cc1 | -2% | 16µM* | -24% | 16µM* | 8% | 4%
O=C(N/N=C/c1cc([N+](=O)[O-])cc([N+](=O)[O-])c1O)C(O)(c1ccccc1)c1ccccc1 | 0% | 4% | -22% | 36% | -3% | -20%
CCCC(=O)N1CC2(CCC)CN(C(=O)CCC)CC(CCC)(C1)C2=O | -27% | -27% | 14% | -22% | -3% | -10%
COC(=O)C1=C(N)N(c2ccccc2C(F)(F)F)C2=C(C(=O)CCC2)C1c1ccc2c(c1)OCO2 (centres undefined) | 2% | ? | 7% | 23µM* | 0% | 2%
COc1ccc(CCNc2nc(=S)[nH]c3cc(OC)c(OC)cc23)cc1OC | -3% | ? | 5% | -29% | 5% | -4%
CN(Cc1c(F)cccc1Cl)C(=O)CNC(=O)c1sc2ccccc2c1Cl | -14% | -24% | -13% | -21% | / | -10%
Cn1cc(/C=C2\SC(=O)N(c3ccc(O)cc3)C2=O)c2ccccc21 | -3% | 16µM* | -7% | ? | / | -15%
COc1ccc(C2(C(=O)NCC3Cc4cccc(-c5cccnc5)c4O3)CCCC2)cc1 (centres undefined) | / | ? | / | -7%[9.04 µM] | / | /
Cc1ccc(Oc2cc([N+](=O)[O-])cc3c2C(=O)Nc2ccccc2O3)cc1 | ? | 15µM* | -2% | ? | 2% | 8%
Cc1nc2c(C#N)c[nH]n2c(=O)c1CCO | -21% | ? | 28µM* | ? | / | 9.5µM*
O=C(NNS(=O)(=O)c1ccc(C(F)(F)F)cc1)c1cnn(-c2ccccc2)c1C(F)(F)F | -11% | -14% | 3% | -19% | -2% | -1%
CC(=O)OCC(=O)[C@@]12OC3(CCCC3)O[C@@H]1C[C@H]1[C@@H]3CCC4=CC(=O)C=C[C@]4(C)[C@@]3(F)[C@@H](O)C[C@@]12C | -7% | 4.6µM* | 7% | 2.3µM*! | 4% | -3%
COc1ccc(S(=O)(=O)N2CCC3(CC2)OCCN3S(=O)(=O)c2c(C)cc(C)cc2C)cc1 | -4% | 8.2µM* | -6% | 13µM* | / | -3%
O=C1c2ccccc2NC(c2cc(Br)c3c(c2)OCO3)N1Cc1ccco1 (centres undefined) | / | 18µM* | -19% | ? | 5% | /
COc1ccc(-c2noc(-c3ccc(NCC4CCCO4)c([N+](=O)[O-])c3)n2)cc1OC (centres undefined) | -2% | -27% | 1% | ? | 9% | /
SMILES | KAT2A inh | DT40 TDP1 no CPT | VDR inh | DT40 TDP1 CPT | TDP1 block | PLK1 PBD block
COc1ccc(S(N)(=O)=O)cc1C(=O)OCC(=O)N1c2ccccc2NC(=O)C1(C)C | -7% | -16% | 20% | 12% | / | -4%
Cc1ccc(-c2nnc(Nc3ccc(O)cc3)c3ccccc23)cc1S(=O)(=O)NCC1CCCO1 (centres undefined) | -3% | 23µM* | 12% | ? | / | /
OCCC1CN(Cc2ccc3nonc3c2)CCN1Cc1ccsc1 (centres undefined) | 0% | -27% | -11% | -25% | -5% | 4%
O=C(C=Cc1ccccc1)c1ccc([N+](=O)[O-])cc1 | / | 18µM* | 10µM* | ? | / | -21%
CCCN(CC(=O)NC(=O)NCc1ccccc1)CC(=O)Nc1ccc(F)c(F)c1F | / | ? | / | ? | / | -8%
COc1ccc(NC(=O)C(C/C=C(/C)Cl)C(C)=O)cc1 (centres undefined) | -7% | ? | 2% | ? | 1%[56.1 µM] | 3.8µM*
Cc1ccccc1NC(=O)C(=O)NCC1(c2ccccc2)CCCC1 | 2% | 16µM* | 4% | ? | -2% | /
COc1ccc(-c2noc(CNC(=O)COc3cccc(C)c3C)n2)cc1 | -13% | 21µM* | 8% | ? | 2% | /
Cc1ccccc1S(=O)(=O)Cc1ccc(C(=O)N2CCN(c3cccc(C)c3C)CC2)o1 | -12% | 4.1µM* | -5% | 5.2µM* | 3% | 0%
COc1ccc(-n2cc(-c3ccccc3)[nH]c2=S)cc1 | 10% | 16µM* | -2% | 13µM* | 0% | -11%
c1cc2c(cc1-c1cnc3n1CCC3)OCCO2 | -3% | ? | 4% | 18µM* | 6% | -1%
Cc1cc(N2CCCC2=O)ccc1S(=O)(=O)NC1CCCCC1 | 2% | 21µM* | 4% | ? | -3% | -12%
CCOc1ccc2nc(NC(=O)c3ccccn3)sc2c1 | 0% | 0.65µM* | 16% | 0.82µM* | / | -5%
CCCCNC(=O)C[C@@H]1C[C@@]2(C(=O)OCC)CCC=C2N(CCC2=CCCCC2)C1=O | / | ? | / | 18µM* | / | ?
CC(=O)Nc1ccc(S(=O)(=O)NCCC(=O)OCc2ccc([N+](=O)[O-])cc2)cc1 | 1% | 16µM* | 4% | 13µM* | 4% | -7%
